p97 ATPase inh – blocks human p97 ATPase activity. P55072. recombinant p97 ATPase, Kinase-Glo ATP luminescence, 3 h. inhibition, % at 8 µM. 0.42% of 220,000 active; in the data active = inhibition above about 15%;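 note: 0% = DMSO vehicle and 100% = wells lacking enzyme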
Target sequence (P55072 whole entry, looked up): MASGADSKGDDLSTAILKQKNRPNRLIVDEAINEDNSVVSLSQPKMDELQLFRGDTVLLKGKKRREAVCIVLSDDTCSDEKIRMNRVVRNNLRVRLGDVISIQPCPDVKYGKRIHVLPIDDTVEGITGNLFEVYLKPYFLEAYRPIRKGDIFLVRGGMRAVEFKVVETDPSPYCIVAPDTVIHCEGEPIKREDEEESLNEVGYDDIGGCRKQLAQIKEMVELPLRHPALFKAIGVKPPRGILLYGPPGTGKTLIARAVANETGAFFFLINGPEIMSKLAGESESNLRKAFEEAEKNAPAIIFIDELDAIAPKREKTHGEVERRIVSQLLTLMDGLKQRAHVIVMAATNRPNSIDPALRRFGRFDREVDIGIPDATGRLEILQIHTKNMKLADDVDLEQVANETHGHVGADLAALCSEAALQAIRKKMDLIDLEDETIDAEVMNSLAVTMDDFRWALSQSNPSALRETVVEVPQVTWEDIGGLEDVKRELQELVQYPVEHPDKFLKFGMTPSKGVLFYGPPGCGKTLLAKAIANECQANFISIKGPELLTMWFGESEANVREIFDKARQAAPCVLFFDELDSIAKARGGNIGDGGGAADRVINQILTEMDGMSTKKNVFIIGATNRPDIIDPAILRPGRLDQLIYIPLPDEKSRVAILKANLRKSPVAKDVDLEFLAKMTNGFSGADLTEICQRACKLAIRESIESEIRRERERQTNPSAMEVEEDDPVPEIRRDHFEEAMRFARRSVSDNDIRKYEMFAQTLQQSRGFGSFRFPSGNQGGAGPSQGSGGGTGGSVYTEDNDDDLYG
ROMK primary – modulators of human ROMK potassium channel; Tet-inducible ROMK, thallium flux fluorescence; actives lie on both sides; B-score at 10 µM; 2% of 130,000 active; AID 1918;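 active = signal ratio slope over the read window, or its plate-corrected B-score, at least 3 SD from the plate mean, either direction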;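 note: B-score of the F/F0 ratio slope over 7 to 12 s after thallium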
PTEN del growth – PTEN-deleted cell growth suppression | HCT116 PTEN-null viability, CellTiter-Glo, 60 h; stronger effect = lower value | viability, % at 10 µM | 1.2% of 140,000 active;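 active = viability at or below a set limit, 4 SD under the median of all tested compounds, cut at about 3.7% in these data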;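 note: PTEN knockout HCT116 line with beta catenin targeted HCT116 as companion control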
bCat KO growth – beta-catenin-lacking colon tumor cell growth suppression; HCT116 beta-catenin knockout viability, CellTiter-Glo, 60 h; stronger effect = lower value; viability, % at 10 µM; 1.5% of 140,000 active;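 active = viability at or under a set limit, the compound median less 4 SD, cut at about 6% in these data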;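 note: 0% = Hyamine 1622 control at 20 µM and 100% = untreated cell control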
INS promoter inh – TRM-6 insulin promoter activity inhibition | TRM-6 cells (human fetal islet line), insulin promoter-eGFP reporter, imaging; reporter expression induced with tamoxifen | inhibition, % at 2 µM | 0.9% of 130,000 active | AID 1273;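 active = inhibition above the mean plus 3 SD, with well images judged a real hit on visual review, cut at about 60% in these data, passing the limit was not always enough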
Lmaj promast – reduces viability of Leishmania major promastigotes | AID 1063 | 9% of 200,000 active | resazurin fluorescence viability | inhibition, % at 10 µM; in the data active = inhibition above about 50%;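 note: promastigotes grown with compound for 44 hours at 28 °C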
Starred values were filed as active, the others as inactive; . = no result given. Rows were chosen to be rich in hits. Some 10% of all compounds tested hit in one or more screens of this group.

SMILES | p97 ATPase inh | ROMK primary | PTEN del growth | bCat KO growth | INS promoter inh | Lmaj promast
COCCNCC(=O)Nc1ccccc1Sc1ccccc1 | 2 | . | 91 | 83 | . | 0
O=S(=O)(NCc1ccc2c(c1)OCO2)c1cccc2cccnc12 | -2 | . | 104 | 94 | 0 | 92*
c1ccc2c(c1)ncn2-c1ncnc2sc3c(c12)CCCC3 | 4 | . | 106 | 107 | 21 | -3
CCOc1ccccc1-n1c(SCC(=O)N2CCCc3ccccc32)nnc1-c1cccnc1 | -1 | -0.023 | 75 | 77 | 3 | 53*
O=C(O)[C@H](Cc1ccccc1)NC(=O)N1CCOCC1 | -1 | . | 110 | 106 | -100 | 70*
O=S(=O)(c1ccc(OCC(O)CNCc2ccco2)c(Cl)c1)N1CCOCC1 (centres undefined) | -4 | . | 99 | 97 | . | -4
CC(=O)Nc1ccccc1OCc1cnc(Cl)s1 | 0 | 0.62 | . | . | . | -1
C=CCc1cc(C=O)cc(OC)c1OCc1ccc(Cl)cc1 | -9 | . | 81 | 97 | -9 | 19
CCOc1cc(CNCCO)c(Cl)cc1OCC(=O)NCCc1ccccc1 | -5 | . | 96 | 108 | -7 | 91*
Cc1ccc(/C=C/C(O)=C2/C(=O)N(C)C3(C)CC2c2ccccc2O3)cc1 (centres undefined) | 0 | -0.43 | 3.0* | 5.4* | . | 79*
N#C/C(=N\Nc1cccc(C(F)(F)F)c1)C(=O)c1csc(-c2cccnc2)n1 | 4 | -3.8* | . | . | . | .
Cc1nn(-c2ccccc2)c(Cl)c1/C=N/NC(=O)c1cccc(S(=O)(=O)N2CCCC2)c1 | -1 | . | 81 | 77 | 0 | -8
COc1cccc(C2=CC(c3ccc(OC)c(OC)c3OC)n3nnnc3N2)c1 (centres undefined) | 0 | . | 17 | 16 | -7 | 79*
Cc1cc(C)n(-c2ccc(C(=O)Nc3ccc(S(=O)(=O)N(C)C)cc3)cc2)n1 | 5 | -0.46 | 27 | 20 | 15 | 10
Cc1c(C(=O)N2CCN(Cc3ccc4c(c3)OCO4)CC2)cccc1[N+](=O)[O-] | 6 | 0 | 88 | 82 | -17 | -6
CCCCOc1ccc(C(=O)N/N=C/c2ccc(OCCN3CCCCC3)c(OC)c2)cc1 | 4 | . | 40 | 43 | 10 | 100*
O=CNCCCc1nc2ccccc2n1Cc1cccc2ccccc12 | -6 | 0.64 | 92 | 94 | -4 | 93*
CN1C(=S)SC(C)(C)C1NO (centres undefined) | 1 | 0.8 | 100 | 95 | -11 | -5
CCOc1ccc(C2CC(c3cccc(Cl)c3)n3nc(N)nc3N2)cc1 (centres undefined) | 1 | . | 99 | 92 | 0 | 67*
Cc1cccc(NC(=O)N2CCN(Cc3ccc4c(c3)OCO4)CC2)c1C | 3 | . | . | . | . | 56*
Cc1nn(-c2ccccc2)c(NC(=O)c2cccs2)c(-c2ccccc2Cl)c1=O | -2 | -0.0017 | . | . | . | .
O=[N+]([O-])c1cc(C(F)(F)F)ccc1N1CCN(S(=O)(=O)c2ccc3c(c2)CCCC3)CC1 | 4 | . | 17 | 16 | 0 | 67*
Oc1ccc(Br)cc1/C=N/N1CCN(Cc2ccccc2)CC1 | -2 | . | 87 | 100 | 24 | 4
O=C(/C=C/c1ccc2ccccc2n1)c1cc(Cl)ccc1O | 3 | 0.4 | . | . | . | .
C/C(N)=C(/C#N)C(=O)COC(=O)CCCNC(=O)c1ccc(Cl)cc1 | 4 | . | . | . | -43 | 0
C=CCc1c(C)nc(-c2ccccc2)nc1N/N=C/c1ccccc1 | 0 | . | 87 | 86 | . | 11
COc1cc(-c2nc(CN3CCCN(C(=O)c4ccco4)CC3)c(C)o2)ccc1F | -4 | . | . | . | -54 | 33
O=C(O)c1ccc(Oc2ccccc2)o1 | -3 | . | . | . | . | .
COC(=O)N/N=C/c1ccc(-c2ccc(C)c(Cl)c2)o1 | -4 | . | 92 | 85 | . | 3
CCC1(C)Cc2nc3[nH]c(=S)n(-c4ccccc4)c(=O)c3cc2CO1 (centres undefined) | -2 | 0.87 | 87 | 88 | 26 | 56*

High-throughput results deposited in PubChem BioAssay by several laboratories.
